Sampled rows, rich in hits. Any-hit rate of the full collection: about 12%.
PLK1 PBD inh: qHTS for Inhibitors of PLK1-PDB (polo-like kinase 1 - polo-box domain): Primary Screen. Serine/threonine-protein kinase PLK1 (Homo sapiens), P53350. Plk1 PBD binding of FITC phosphopeptide, fluorescence polarization. Potency, µM, for inactives: max response, negative = inhibition, most hits filed as inhibitors. actives 2.8% (n = 360,000). AID 720504, 2013; further: potency means the concentration at half of the fitted maximal effect; series mostly up to about 57 µM; on the % scale 0 is the no-effect control and ±100 the full control effect; nearly all actives have a fitted effect of over 65% in size
PI5P4Ka inh: qHTS for Inhibitors of phosphatidylinositol 5-phosphate 4-kinase (PI5P4K). PI5P4Kalpha enzyme, ADP-Glo luminescence, 60 min; active compounds read low. actives 1.2% (n = 330,000). max response, %. Phosphatidylinositol 5-phosphate 4-kinase type-2 alpha (Homo sapiens), P48426. AID 652105, 2013; active means max response of -50% or lower; inconclusive means between -30% and -50%; inactive means -30% or higher; further: value at the top dose of about 77 µM; on the % scale 0 is the no-effect control and ±100 the full control effect
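Controls without substrate or without enzyme flank wells where PI5P4Kalpha converts substrate using 5 microM ATP (final). Incubation lasts 60 minutes at room temperature; ADP formed is read by ADP-Glo luminescence.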
G9a block: qHTS Assay for Inhibitors of Histone Lysine Methyltransferase G9a | Histone-lysine N-methyltransferase EHMT2 (Homo sapiens), Q96KQ7 | G9a H3K9 monomethylation, AlphaScreen, 2 h | Potency, µM (top dose mostly 102 µM), for inactives: top-dose activity, negative = inhibition, actives largely listed as inhibitors | actives 8.8% (n = 350,000); further: potency means the concentration at half of the fitted maximal effect; on the % scale 0 is the no-effect control and ±100 the full control effect; nearly all actives have a fitted effect of over 75% in size
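Signal arises when biotinylated H3K9 peptide, once monomethylated, bridges streptavidin donor and antibody-captured acceptor beads. Enzyme at 20 nM was preincubated 15 min with test compounds; peptide 500 nM and SAM 20 uM then reacted for 2 h.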
JMJD2A Tudor inh: qHTS Assay for Inhibitors of JMJD2A-Tudor Domain. actives 4.4% (n = 390,000). AlphaScreen JMJD2A-Tudor / H3K4me3 peptide binding. Potency, µM (top dose mostly 114 µM), for inactives: top-dose activity change, negative = inhibition, hits mostly inhibitors. Lysine-specific demethylase 4A (Homo sapiens), O75164. AID 504339, 2011; further: potency means the concentration at half of the fitted maximal effect; on the % scale 0 is the no-effect control and ±100 the full control effect; nearly all actives have a fitted effect of over 50% in size
Target sequence (O75164 whole entry, looked up, the tested form may be a part): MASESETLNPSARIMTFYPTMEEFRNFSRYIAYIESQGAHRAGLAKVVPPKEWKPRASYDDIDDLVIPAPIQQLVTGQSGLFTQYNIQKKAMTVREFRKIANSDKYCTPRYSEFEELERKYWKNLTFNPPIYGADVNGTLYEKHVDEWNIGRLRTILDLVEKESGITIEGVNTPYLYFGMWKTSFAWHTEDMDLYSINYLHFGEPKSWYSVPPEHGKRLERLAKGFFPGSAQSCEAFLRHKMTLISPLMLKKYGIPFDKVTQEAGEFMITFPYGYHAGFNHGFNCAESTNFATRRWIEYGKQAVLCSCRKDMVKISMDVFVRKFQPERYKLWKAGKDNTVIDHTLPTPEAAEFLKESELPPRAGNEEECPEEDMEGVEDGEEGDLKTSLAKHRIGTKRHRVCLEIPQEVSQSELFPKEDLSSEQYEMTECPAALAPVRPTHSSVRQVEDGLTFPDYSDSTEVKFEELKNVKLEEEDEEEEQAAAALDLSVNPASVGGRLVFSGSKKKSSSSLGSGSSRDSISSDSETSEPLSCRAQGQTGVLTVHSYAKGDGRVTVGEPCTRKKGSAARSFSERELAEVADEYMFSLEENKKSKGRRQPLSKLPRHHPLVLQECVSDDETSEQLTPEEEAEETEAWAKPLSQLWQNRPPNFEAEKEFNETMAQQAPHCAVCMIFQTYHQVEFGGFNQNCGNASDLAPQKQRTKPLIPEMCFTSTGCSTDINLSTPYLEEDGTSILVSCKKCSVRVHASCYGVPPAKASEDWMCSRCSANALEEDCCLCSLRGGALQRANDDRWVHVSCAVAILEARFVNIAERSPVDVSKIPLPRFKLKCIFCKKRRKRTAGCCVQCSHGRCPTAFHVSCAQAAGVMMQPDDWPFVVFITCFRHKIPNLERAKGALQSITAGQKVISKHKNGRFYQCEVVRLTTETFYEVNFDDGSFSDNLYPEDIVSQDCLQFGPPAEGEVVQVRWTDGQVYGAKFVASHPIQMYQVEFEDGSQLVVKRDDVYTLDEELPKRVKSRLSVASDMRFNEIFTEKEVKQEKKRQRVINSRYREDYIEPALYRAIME
BAZ2B inh: qHTS Assay for Inhibitors of BAZ2B; Potency, µM (titrated, usually from 114 µM), inactives show top-dose activity change, negative = inhibition, usual class: inhibitors; AlphaScreen BAZ2B-H3K14Ac peptide displacement; AID 504333, 2011; actives 4.4% (n = 360,000); Bromodomain adjacent to zinc finger domain protein 2B (Homo sapiens), Q9UIF8; further: potency means the concentration at half of the fitted maximal effect; on the % scale 0 is the no-effect control and ±100 the full control effect; nearly all actives have a fitted effect of over 60% in size
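Compounds, titrated to a top concentration of 110 uM, were incubated 30 min at room temperature with preformed BAZ2B/acetyl-K14 H3 peptide complex (50 nM each). Proximity signal was measured by AlphaScreen after 20 min with beads.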
HP1b chromo inh: HTS for Inhibitors of HP1-beta Chromodomain Interactions with Methylated Histone Tails; AlphaScreen HP1-beta / biotin-H3K9me3 peptide binding; Potency, µM (top dose mostly 114 µM), without a hit: at the top dose activity change, negative = inhibition, hits mostly inhibitors; actives 0.56% (n = 390,000); further: potency means the concentration at half of the fitted maximal effect; nearly all actives have a fitted effect of over 70% in size
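HP1-beta protein (50 nM final) preincubated 30 min at room temperature with biotinylated H3(1-18)K9me3 peptide (50 nM) in PBS pH 7.4, 0.01% Tween-20, then compound added for 30 min. AlphaScreen streptavidin donor/nickel chelate acceptor beads (10 ug/mL final), 30 min dark, luminescence read.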
An asterisk follows results filed as active; u = inconclusive; x = no result given; ! = a repeat was not active; [ ] = dose if it differs, or a comment. Unless noted, the call rests on the fitted dose curve; in most records, active means well fitted curve in the direction sought with a large enough effect; inconclusive means small, poorly fitted or top-dose-only effect, or another doubt; inactive means no such curve, though single readings can be large; an effect the other way counts as inactive or inconclusive.

SMILES	PLK1 PBD inh	PI5P4Ka inh	G9a block	JMJD2A Tudor inh	BAZ2B inh	HP1b chromo inh
CCn1ncc(C2=NOC(C(=O)NCc3ccc(OC)cc3)C2)c1C (stereo unspecified)	0%	x	-6%[2.33 µM]	-7%	12%	25%
O=C(O)c1ccc(Nc2nc(-c3ccc([N+](=O)[O-])cc3)nc3ccccc23)cc1	u	0	7%	u	50µM*	-8%
COc1ccccc1C(=O)Nc1nnc(S(=O)(=O)N(C)c2ccc(Cl)cc2)s1	x	x	9%[59 µM]	0%	13%	44%
OC1(c2ccccc2)CN(c2ccccc2)C2=[N+]1CCS2 (stereo unspecified)	-1%	-3	-23%[59 µM]	-20%	40µM*	1%
COC(=O)Cc1c(C)c2ccc(OCC(=O)NC3CCS(=O)(=O)C3)cc2oc1=O (stereo unspecified)	-8%	-3	x	-15%	-1%	20%
CCOC(=O)/C(C#N)=C1\CC2CCC1(C)C2(C)C (stereo unspecified)	6µM*	-9	3.2µM*	-5%	0%	u
OCCNC(=S)NCCc1ccccc1	-2%	0	18%[59 µM]	-1%	-2%	33%
Cc1cc(Oc2nc3ccccn3c(=O)c2/C=C(\C#N)c2nc3ccccc3s2)ccc1Cl	x	x	10µM*	-18%	-2%	38%
CCCNS(=O)(=O)c1cc2c(cc1Br)CCN2C(=O)CC	-2%	2	x	-6%	x	29%
OC(COCC1COc2ccccc2O1)CN1CCN(c2ccccn2)CC1 (stereo unspecified)	-1%	-2	25%[59 µM]	45µM*!	-8%	31%
CSc1nc(-c2ccc(Cl)cc2)c(C#N)c(=O)[nH]1	-3%	-18	u	1%	-17%	17%
CN(C)c1ccc(C=Nc2ccccc2C(N)=O)cc1	-10%	-4	18µM*	-28%	x	6%
Cc1ccc(N(CC(=O)NCc2ccco2)C(=O)CCC(=O)Nc2nccs2)c(C)c1	-16%	-1	71µM*	-14%	-10%	-15%
Cc1ccc(N=C2NC(=O)C(CO)(CO)S2)cc1	-15%	4	-36%	-10%	-20%	16%
COc1cccc2c(=O)c3cccc(N)c3[nH]c12	-5%	-26	25µM*	6%	u	19%
COc1ccc(N2CCN(C(=O)C3CCCN(S(=O)(=O)c4ccc(F)cc4)C3)CC2)cc1 (stereo unspecified)	-5%	-3	x	-32%	40µM*	-17%
COc1ccc(O)c(C(=O)c2cc(C(=O)NCCc3ccccc3)c(=O)n(CCc3ccccc3)c2)c1	-11%	-5	8.9µM*	u	u	u
CCN(c1ccccc1)S(=O)(=O)c1ccc(OC)c(NC(=O)Cc2ccc(F)cc2)c1	6%	-2	16%[12.7 µM]	8%	13%	36%
C/C=C/c1ccc(OCCCCNCc2ccco2)c(OC)c1	-5%	3	11µM*	22µM*	40µM*	u
CC(=O)OCCNc1cc(SC(C)C)c2nonc2c1[N+](=O)[O-]	-6%	0	-3%	-24%	u	19%
Cc1cc(C)nc(SCC(=O)Nc2ccc(N3CCOCC3)c(Cl)c2)n1	-4%	-8	u	-18%	-6%	22%
COc1ccc(N2CCN(C(=O)c3ccccc3NC(=O)c3ccccc3)CC2)cc1	-6%	2	45µM*	-31%	-38%	-11%
COc1ccc(Cl)cc1Nc1nc(-c2sc(NC(=O)c3ccco3)nc2C)cs1	-23%	-10	u	u	u	-5%
CCOC(=O)c1[nH]c(C)c(C(=O)N2CCc3c([nH]c4ccccc34)C2c2ccccn2)c1C (stereo unspecified)	-3%	1	8%[0.501 µM]	u	50µM*	-24%
COCCN(Cc1ccco1)C(=O)Cn1ncc2c(=O)oc3ccccc3c21	5%	-6	x	-5%	-9%	35%
SMILES	PLK1 PBD inh	PI5P4Ka inh	G9a block	JMJD2A Tudor inh	BAZ2B inh	HP1b chromo inh
COC(=O)c1c(SC)nc2ccccc2c1OCc1ccc(C)cc1C	x	x	73%[59 µM]	126%	145%	123%
N#Cc1c(-c2ccccc2)cc(-c2cccs2)nc1SCC(=O)O	27µM*	-2	8.9µM*	-13%	-5%	4%
CN(C)c1ccc(/C=C2\C(=O)Nc3ccccc32)cc1	x	x	14µM*	x	x	x
Cc1cc(NS(=O)(=O)c2ccc(NC(=O)c3cc(-c4ccccc4Cl)nc4ccccc34)cc2)no1	67µM*	-4	u	-31%	-25%	19%
COC(=O)c1ccc(CSc2nc3ccc(S(N)(=O)=O)cc3[nH]2)cc1	-6%	-6	6%	-19%	u	5%
COc1ccccc1Nc1nc(N)nc(CSc2ncccn2)n1	27µM*	-15	-4%[12.7 µM]	u	6%	-10%
CCc1nnc(NS(=O)(=O)c2ccc(Nc3ccc([N+](=O)[O-])c4nonc34)cc2)s1	u	-57*	25µM*	u	22µM*	u
Cn1c(CNC(=O)CSc2nc(-c3ccccc3F)nc3cc(=O)[nH]n23)nc2ccccc21	x	x	20%[59 µM]	-3%	-8%	42%
CC(=O)Nc1ccc2oc(C)nc2c1	-5%	0	8%	-15%	-14%	-4%
Cc1noc(C(=O)Nc2ccccc2C(F)(F)F)c1Cl	30µM*	x	-6%	-26%	9%	-6%
CCOC(=O)CC(=O)CSc1nc2c(cc1C#N)CCCCCC2	-12%	x	-9%	5%	5%	75%
CSc1ccc(CN(C)C(=O)c2cc3ccccc3o2)cc1	-11%	-11	0%	12%	21%	47%
N#CCCn1cc(/C=C2\NC(=S)N(c3ccccc3)C2=O)c(-c2ccc(-c3ccccc3)cc2)n1	-14%	8	14%[59 µM]	-25%	-18%	18%
S=c1nc(-c2ccc(Br)cc2)[nH]c2ccccc12	12µM*	2	x	-10%[11.4 µM]	3%	22%
COc1ccc(OC)c(CCNC(=O)Cn2nc(C)n3c(cc4sccc43)c2=O)c1	x	x	12%[59 µM]	-8%	-2%	12%
CCOc1ccc(S(=O)(=O)Nc2cccc(-c3ccc(N4CCC(C)CC4)nn3)c2)cc1	x	x	25µM*	-28%	-10%	-11%[57 µM]
CCCCn1c(N)c(N(CCOC)C(=O)c2c(C)noc2C)c(=O)[nH]c1=O	-4%	3	-1%	-8%	11%	44%
